Source: PubChem BioAssay
Inconclusive results are not listed. Calls of active or inactive are those of the source.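 The calls were made as follows, unless noted: active = normalized viability below 100% at a tested concentration; inactive = the rest.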

Legend:
[1] = viability loss in pontine glioma line – cell-based, SU-DIPG-XVII, MIPE5.0, CellTiter-Glo, qHTS, dose response (AID 1347060; cut-off not given, nearly all actives have AC50 up to about 26 µM;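 also: cells exposed to compound for 48 hours before viability readout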); conditions: CellTiter-Glo ATP luminescence
[2] = viability loss in pontine glioma line – cell-based, SU-DIPG-XIII, MIPE5.0, CellTiter-Glo, qHTS, dose response (AID 1347064; cut-off not given, nearly all actives have AC50 up to about 23 µM;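 also: cells exposed to compound for 48 hours before the viability read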); conditions: CellTiter-Glo ATP luminescence
[3] = viability loss in pontine glioma line – cell-based, SU-DIPG-XXV, MIPE5.0, CellTiter-Glo, qHTS, dose response (AID 1347065; cut-off not given, nearly all actives have AC50 up to about 26 µM;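 also: cells exposed to compound for 48 hours before ATP readout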); conditions: CellTiter-Glo ATP luminescence
[4] = growth inhibition of DIPG cells – cell-based, MIPE4.0 library, CellTiter-Glo luminescence, qHTS (AID 1347066; cut-off not given, nearly all actives have AC50 up to about 30 µM;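 also: cells exposed to compound for 48 hours before readout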); conditions: SU-DIPG-VI viability, CellTiter-Glo ATP luminescence
[5] = JHH-DIPG-1 glioma cell viability, MIPE5.0 library, CellTiter-Glo luminescence, qHTS (AID 1347067; cut-off not given, nearly all actives have AC50 up to about 26 µM;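 also: cells exposed to compound for 48 hours before readout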); conditions: JHH-DIPG-1 glioma viability, CellTiter-Glo ATP luminescence
[6] = growth inhibition of DIPG cells – cell-based, MIPE5.0 library, qHTS (AID 1347068; cut-off not given, nearly all actives have IC50 up to about 30 µM); conditions: SU-DIPG-XXV viability
[7] = viability loss with induced miR-34 in A549 – imaging, A549 dox-inducible miR-34, nuclei and caspase counts, primary screen (AID 1347080;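 active = compounds whose cell count with miR-34 switched on is under 0.7 times the count with it off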); conditions: A549 miR-34 inducible, Hoechst nuclei count, 48 h
[8] = MELAS cybrid and Rieske KO viability enhancers – cell-based, MELAS cybrids, Rieske KO mouse fibroblasts, CellTiter-Glo, primary screen (AID 1508586;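 active = mean z-score across replicates of 1.96 or higher in either the MELAS or the Rieske mutant cell line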;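 also: z relative to plate mean and SD of compound and empty wells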); conditions: low glucose
[9] = drug combination growth inhibition, ovarian cancer – cell-based, oncology-focused library, rucaparib conditional, profiling panel (AID 1508598); conditions: patient-derived ovarian cancer cells, CellTiter-Glo viability, 144 h, stronger effect = lower value

COCCOc1nc(-c2ccc(Cl)c(Cl)c2)n(-c2ccc(NC(=O)CCl)cc2)n1
inactive: outcome [4] | outcome [6] | fold change ([7]; stronger effect = lower value, cell number ratio, induced over uninduced) 1.14 | z-score ([8]; MELAS cybrid survival, CellTiter-Glo 48 h, stronger effect = higher value) -0.782 | viability ([9]; at 0.000305 µM, OCI-C5x cells, with rucaparib 10 µM, 100% = cells with rucaparib alone) 125% | viability ([9]; at 0.000305 µM, OCI-C5x cells, without rucaparib) 115% | viability ([9]; at 0.000305 µM, OCI-P5x cells, with rucaparib 20 µM, 100% = cells with rucaparib alone) 104% | viability ([9]; at 0.000305 µM, OCI-P5x cells, without rucaparib) 105% | viability ([9]; at 0.00122 µM, OCI-C5x cells, with rucaparib 10 µM, 100% = cells with rucaparib alone) 131% | viability ([9]; at 0.00122 µM, OCI-C5x cells, without rucaparib) 104% | viability ([9]; at 0.00122 µM, OCI-P5x cells, without rucaparib) 103% | viability ([9]; at 0.00488 µM, OCI-C5x cells, with rucaparib 10 µM, 100% = cells with rucaparib alone) 131% | viability ([9]; at 0.00488 µM, OCI-C5x cells, without rucaparib) 113% | viability ([9]; at 0.00488 µM, OCI-P5x cells, with rucaparib 20 µM, 100% = cells with rucaparib alone) 105% | viability ([9]; at 0.0195 µM, OCI-C5x cells, with rucaparib 10 µM, 100% = cells with rucaparib alone) 114% | viability ([9]; at 0.0195 µM, OCI-C5x cells, without rucaparib) 106% | viability ([9]; at 0.0195 µM, OCI-P5x cells, with rucaparib 20 µM, 100% = cells with rucaparib alone) 103% | viability ([9]; at 0.0195 µM, OCI-P5x cells, without rucaparib) 100% | viability ([9]; at 0.0781 µM, OCI-C5x cells, with rucaparib 10 µM, 100% = cells with rucaparib alone) 125% | viability ([9]; at 0.0781 µM, OCI-C5x cells, without rucaparib) 111% | viability ([9]; at 0.313 µM, OCI-C5x cells, with rucaparib 10 µM, 100% = cells with rucaparib alone) 124% | viability ([9]; at 0.313 µM, OCI-C5x cells, without rucaparib) 112% | viability ([9]; at 1.25 µM, OCI-C5x cells, without rucaparib) 112%
-7.88: z-score ([8]; Rieske KO mouse fibroblast survival, CellTiter-Glo 72 h)
3760: cell count ([7]; measured here: total cells with miR-34 induction, stronger effect = lower value)
active: AC50 [1] 1320 nM | AC50 [2] 2630 nM | AC50 [3] 2950 nM | AC50 [5] 2630 nM | viability ([9]; at 0.00122 µM, OCI-P5x cells, with rucaparib 20 µM, 100% = cells with rucaparib alone) 93.4% | viability ([9]; at 0.00488 µM, OCI-P5x cells, without rucaparib) 99.8% | viability ([9]; at 0.0781 µM, OCI-P5x cells, with rucaparib 20 µM, 100% = cells with rucaparib alone) 95.6% | viability ([9]; at 0.0781 µM, OCI-P5x cells, without rucaparib) 97.3% | viability ([9]; at 0.313 µM, OCI-P5x cells, with rucaparib 20 µM, 100% = cells with rucaparib alone) 96.8% | viability ([9]; at 0.313 µM, OCI-P5x cells, without rucaparib) 90.6% | viability ([9]; at 1.25 µM, OCI-C5x cells, with rucaparib 10 µM, 100% = cells with rucaparib alone) 97.1% | viability ([9]; at 1.25 µM, OCI-P5x cells, with rucaparib 20 µM, 100% = cells with rucaparib alone) 86.3% | viability ([9]; at 1.25 µM, OCI-P5x cells, without rucaparib) 86.9% | viability ([9]; at 5 µM, OCI-C5x cells, with rucaparib 10 µM, 100% = cells with rucaparib alone) 2.67% | viability ([9]; at 5 µM, OCI-C5x cells, without rucaparib) 92.5% | viability ([9]; at 5 µM, OCI-P5x cells, with rucaparib 20 µM, 100% = cells with rucaparib alone) 1.14% | viability ([9]; at 5 µM, OCI-P5x cells, without rucaparib) 6.27%
3290: cell count ([7]; measured here: total cells without miR-34 induction)
0.519: fold change ([7]; measured here: relative caspase fold change +Dox/-Dox)
